Bioassay records: PubChem, several laboratories
TPT1 inhibitor: blocks Candida albicans tRNA 2'-phosphotransferase; recombinant caTPT1, FP RNA substrate dephosphorylation; inhibition, % at 5 µM; 300,000 tested, 0.81% active; AID 1962;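 active means inhibition above the mean of all tested compounds plus 3 SD, set per screening campaign, cut at about 24% in these data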;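 further: plate controls were DMSO alone for no effect and ferristatin control at 100 nM for full effect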
IDE act: boosts human insulin-degrading enzyme activity in HEK cells; P14735; FAbeta-B cleavage, fluorescence polarization; 0% vehicle, 100% cell-free pure enzyme wells; activation, % at 5.96 µM; 340,000 tested, 0.073% active;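 active means activation above the mean of all tested compounds plus 3 SD, set per screening campaign, cut at about 17% in these data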
HNF4A DNA FP: change in binding of human HNF4 alpha to DNA. P41235. 360,000 tested, 0.3% active. HNF4a-FITC DNA binding, fluorescence polarization, 1 h. activity change, % at 10 µM; in the data active means activity change above about 30%, passing the limit was not always enough
Target sequence (P41235 whole entry, looked up): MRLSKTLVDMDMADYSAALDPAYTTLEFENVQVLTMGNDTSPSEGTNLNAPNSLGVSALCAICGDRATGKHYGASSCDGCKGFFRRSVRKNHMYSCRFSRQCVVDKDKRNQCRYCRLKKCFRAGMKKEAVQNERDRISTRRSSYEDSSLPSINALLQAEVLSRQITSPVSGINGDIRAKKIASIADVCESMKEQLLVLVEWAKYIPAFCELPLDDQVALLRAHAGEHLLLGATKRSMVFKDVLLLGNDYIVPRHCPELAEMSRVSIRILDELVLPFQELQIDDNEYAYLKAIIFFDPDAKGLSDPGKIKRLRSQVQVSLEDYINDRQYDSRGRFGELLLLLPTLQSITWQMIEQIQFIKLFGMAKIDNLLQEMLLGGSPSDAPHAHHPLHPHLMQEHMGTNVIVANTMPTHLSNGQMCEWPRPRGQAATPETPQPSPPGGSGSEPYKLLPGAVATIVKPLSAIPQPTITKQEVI
CRFR2-BP ag: agonists of human CRF-binding protein/CRF-R2 receptor complex; activation, % at 13.2 µM; HEK293 CRF-R2/CRF-BP, calcium dye fluorescence (FLIPR); percent of saturating CRF peptide response; 350,000 tested, 0.46% active;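 active means activation of at least 50%, plus an integration ratio under a set limit after plate pattern correction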;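 further: plate controls were neutral control wells without compound for no effect and CRF at EC100 for full effect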
IDE inh: inhibitors of human insulin-degrading enzyme in cells | HEK cells, FAbetaB cleavage, fluorescence polarization | inhibition, % at 5.59 µM | 320,000 tested, 0.41% active | AID 434962;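 active means percent inhibition above the average of all tested compounds plus 3 SD, set per screening campaign, cut at about 16% in these data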;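 further: IDE supplied by intact live HEK cells; FP after avidin binding of uncleaved biotin substrate so inhibition keeps polarization high; 0% = DMSO wells and 100% = 60 µM reference IDE inhibitor Ii1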
HNF4a DNA conf: change in binding of human HNF4 alpha to DNA, retest. shares compounds with HNF4A DNA FP. HNF4A-FITC DNA binding, fluorescence polarization, 1 h. activity change, % at 12.5 µM. 210 tested, 99% active; call rule not given here
An asterisk follows results filed as active; nt = not tested or not shown. Compounds with a hit are over-represented: about 1.4% of the library has one in this group of screens.

SMILES	TPT1 inhibitor	IDE act	HNF4A DNA FP	CRFR2-BP ag	IDE inh	HNF4a DNA conf
COc1ccc(-c2ccc3c(c2)S(=O)(=O)c2cccc(C(=O)NC4CCCC4)c2C3=O)cc1OC	nt	1	51*	11	0	57*
CN1C=CC(=CC=C2C=CC(=O)C=C2)C=C1	12	-2	54*	2	-1	48*
O=C1c2ccccc2C(=O)C1c1ccnc2ccccc12	11	3	9	1	-5	nt
NC(=O)CC(NC(=O)Cc1ccc(Br)cc1)c1ccc(NC2CCCC2)c([N+](=O)[O-])c1 (configuration not stated)	-1	-1	50*	-1	8	49*
COc1ccc(OCCNc2cc(Cl)ccc2[N+](=O)[O-])cc1	4	-1	51*	0	1	67*
Cc1ccc(Nc2nc(Cl)c(C=O)s2)cc1Cl	13	5	44*	3	8	44*
CCN1CCN(C(=O)/C(=C/c2ccco2)NC(=O)c2ccccc2)CC1	-6	0	-2	0	10	nt
O=C(O)CCCC1(C(=O)O)CCCC1	nt	-1	2	-5	nt	nt
N#C/C(=C/c1ccc(-c2ccc([N+](=O)[O-])cc2)o1)c1nnc(N2CCOCC2)n1-c1ccccc1	nt	5	48*	176*	nt	38*
CC(=O)Nc1ccc(S(=O)(=O)N[C@@H](C)C(=O)NC2CCCc3ccccc32)cc1 (some centres not stated)	nt	2	3	0	-1	nt
CSc1nsc(/C=C/Nc2ccc(F)cc2)c1C#N	24	-2	51*	2	3	46*
Cn1c(=O)c(=O)n(C)c2cc(S(=O)(=O)N3CCc4ccccc43)ccc21	-1	3	43*	2	-3	47*
CCN(C(=O)COC(=O)c1ccc(=O)n(Cc2ccccc2)n1)C1CCS(=O)(=O)C1 (configuration not stated)	nt	0	0	-1	nt	nt
Cn1nc(N)c2c(-c3ccccc3)c(C#N)c(N)nc21	3	1	-4	1	2	nt
Cc1cc(C)cc(NC(=O)/C(C#N)=C/c2cn(CC(=O)NCc3ccco3)c3ccccc23)c1	2	9	-1	3	-3	nt
O=C(N/N=C/c1coc2ccccc2c1=O)c1cc(Br)ccc1O	3	2	46*	0	-1	35*
CCOc1cccc(C2/C(=C(/O)c3ccc4c(c3)CC(C)O4)C(=O)C(=O)N2Cc2ccncc2)c1 (configuration not stated)	-5	8	-1	0	2	nt
CCn1c(SCC(=O)Nc2nc(-c3ccc(C)cc3)cs2)nnc1-c1ccccc1O	-2	-7	2	-1	6	nt
C#CCOCCOCCOCCNc1nc(N2CCN(C(=O)[C@H](CCCCN)n3cc(CN)nn3)CC2)nc(N2CCN(C(=O)[C@H](CCC(=O)O)n3cc([C@@H](N)CCCCN)nn3)CC2)n1	nt	4	92*	0	2	123*
Cc1cccc(NC(=O)c2sc3nc(-c4ccc(F)cc4)cn3c2C)n1	24	-18	37*	5	7	38*
N#C/C(=C\c1ccc(C(=O)O)cc1)c1ccccn1	-4	3	-3	0	-2	nt
Cc1cccc(-c2c3c(=O)n(C)c(=O)n(C)c3c3nnc4ccccc4n23)c1	nt	5	50*	13	nt	32*
CCCCn1c(/N=C/c2ccc(N(C)C)cc2)nc2ccccc21	24	3	49*	34	0	81*
CC(=O)Oc1ccc(C(=O)Cc2ccc3ccccc3n2)c(O)c1C	15	3	38*	22	0	50*
CC1N(C)c2cc(NC(=O)c3ccco3)ccc2C1(C)C (configuration not stated)	3	-2	52*	12	1	41*
SMILES	TPT1 inhibitor	IDE act	HNF4A DNA FP	CRFR2-BP ag	IDE inh	HNF4a DNA conf
N#Cc1ccsc1NC(=O)c1ccc2ncsc2c1	nt	nt	69*	-1	nt	77*
Cc1nn2cc(-c3ccc(-c4ccccc4)cc3)nc2s1	4	-2	0	2	1	nt
O=C1NC[C@H](CCCCN2C[C@H](Cc3ccccc3)N(CCc3ccc(O)cc3)C(=O)C2=O)N(CCc2ccccc2)C1=O	nt	nt	1	nt	nt	nt
CCOC(=O)/C=C1/N(C)c2ccccc2C1(C)C	1	5	-1	3	-4	nt
Cc1c(-c2ccc(/C=N/NC(=O)C(=O)Nc3ccccc3F)o2)cccc1[N+](=O)[O-]	-1	nt	79*	4	-1	35*
N#C/C(=C\c1ccc(-c2ccc(F)cc2)o1)C(=O)Nc1nc(-c2cccs2)cs1	-2	-2	-5	10	7	nt
Cc1ccccc1N(C(=O)CS(=O)CC(=O)Nc1ccc(F)cc1)C(C)C(=O)NC(C)(C)C (configuration not stated)	0	3	-1	0	-3	nt
COc1cc(/C=C2\C(=N)N3N=CSC3=NC2=O)cc(Br)c1OC(=O)c1ccco1	5	-66	39*	1	2	79*
NC(=NCc1ccco1)NC(=O)c1ccc(Cl)cc1	3	3	-3	1	1	nt
CCC1([N+](=O)[O-])COC(c2ccc(Cl)cc2)OC1 (configuration not stated)	nt	-5	-3	1	nt	nt
COc1ccc(C2CC(c3ccccc3)=NN2S(=O)(=O)c2ccccc2)cc1 (configuration not stated)	0	6	77*	4	4	59*
CCCCN(C)CC(O)Cn1cc(/C=C/C(=O)c2ccc(OCC)cc2)c2ccccc21 (configuration not stated)	17	nt	nt	nt	6	nt
CCSc1nnc(-c2ccncc2)o1	1	5	0	2	1	nt
Cc1ccccc1Nc1nc(N)nc(COC(=O)c2ccc3c(c2)OCCO3)n1	nt	nt	0	0	nt	nt
C=CCn1ccc2c([N+](=O)[O-])cccc2c1=O	1	2	-3	0	-2	nt
